Results: PubChem BioAssay (NCI)
The panel holds about 83,000 compounds, 20% with a hit somewhere; the sample as a whole holds those more often.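 Negative percent growth values reflect cell death: -40 means 40% of the cells present at the start died, and -100 means all died.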 Activity calls are given as the source filed them. Rule for the calls: active = growth percent below 10; inactive = the rest.

What was measured:
Assay in all cases: NCI-60 one-dose screen, 48 h (100 = growth as untreated, 0 = no growth, -100 = all killed)
Conditions in all cases: 10 µM unless noted
HCT-15 colon = tested on: HCT-15 colon
HT29 colon = tested on: HT29 colon
SNB-75 CNS = tested on: SNB-75 CNS
SNB-19 CNS = tested on: SNB-19 CNS
U251 CNS = tested on: U251 CNS
PC-3 prostate = tested on: PC-3 prostate
SK-MEL-5 melanoma = tested on: SK-MEL-5 melanoma
UACC-62 melanoma = tested on: UACC-62 melanoma
LOX IMVI melanoma = tested on: LOX IMVI melanoma
SK-MEL-28 melanoma = tested on: SK-MEL-28 melanoma

Measured: growth

COc1ccc(/C=C2/SC(=Nc3c(C)nn(-c4ccccc4)c3N)NC2=O)cc1
active: SNB-75 CNS 5.59%
inactive: HCT-15 colon 33.3% | HT29 colon 16.6% | SNB-19 CNS 51.3% | U251 CNS 40% | PC-3 prostate 29.1% | SK-MEL-5 melanoma 21.2% | UACC-62 melanoma 26.8% | LOX IMVI melanoma 33.1% | SK-MEL-28 melanoma 58.7%

COc1cc2c(cc1OC)C(=O)/C(=C/c1cccc(OCC(=O)c3ccccc3)c1)C2
inactive: HCT-15 colon 83.4% | HT29 colon 42.1% | SNB-75 CNS 85.2% | SNB-19 CNS 93.3% | U251 CNS 74.2% | PC-3 prostate 62% | SK-MEL-5 melanoma 67.6% | UACC-62 melanoma 68.1% | LOX IMVI melanoma 72.3% | SK-MEL-28 melanoma 107%

COc1ccc(Cl)cc1Nc1nc(C(F)(F)F)ccc1C(=O)N/N=C/c1c(Cl)cccc1Cl
inactive: HCT-15 colon 30.6% | HT29 colon 52.1% | SNB-75 CNS 63.5% | SNB-19 CNS 55.5% | U251 CNS 29.1% | PC-3 prostate 48.5% | SK-MEL-5 melanoma 13.4% | UACC-62 melanoma 52.9% | LOX IMVI melanoma 32.3% | SK-MEL-28 melanoma 62.2%

Clc1ccc(C2=NN(c3ccc(Cl)cc3)C(c3cccc(Nc4ccnc5cc(Cl)ccc45)c3)C2)cc1 (stereo not given)
inactive: HCT-15 colon 85.2% | HT29 colon 77.9% | SNB-75 CNS 77.3% | SNB-19 CNS 82.3% | U251 CNS 76.8% | PC-3 prostate 65.7% | SK-MEL-5 melanoma 92.8% | UACC-62 melanoma 88.3% | LOX IMVI melanoma 85.1% | SK-MEL-28 melanoma 104%

COC(=O)c1cc2c(/C=C3/NC(=S)NC3=O)coc2n1C
inactive: HCT-15 colon 90.3% | HT29 colon 116% | SNB-75 CNS 79.4% | SNB-19 CNS 101% | U251 CNS 70.7% | PC-3 prostate 66.7% | SK-MEL-5 melanoma 96.5% | UACC-62 melanoma 86.6% | LOX IMVI melanoma 98.2% | SK-MEL-28 melanoma 97%

C[C@H]1C(=O)N2c3ccccc3[C@@]3(O)C[C@@H](n4cnc5ccccc5c4=O)C(=O)N1[C@@H]23
inactive: HCT-15 colon 109% | HT29 colon 120% | SNB-75 CNS 98.3% | SNB-19 CNS 99.7% | U251 CNS 101% | PC-3 prostate 95.6% | SK-MEL-5 melanoma 123% | UACC-62 melanoma 98.3% | LOX IMVI melanoma 97.7% | SK-MEL-28 melanoma 100%

C=C(CN1CCc2c([nH]c3ccccc23)C1)c1ccc(C(=O)Nc2ccon2)cc1
inactive: HCT-15 colon 104% | HT29 colon 99.2% | SNB-75 CNS 96.6% | SNB-19 CNS 74.4% | U251 CNS 92% | PC-3 prostate 73.8% | SK-MEL-5 melanoma 88% | UACC-62 melanoma 80% | LOX IMVI melanoma 83.8% | SK-MEL-28 melanoma 97.8%

CCc1ccc(-c2nc(SCC(=O)NC3CCCCC3)n[nH]2)cc1
inactive: HCT-15 colon 88.6% | HT29 colon 101% | SNB-75 CNS 85.4% | SNB-19 CNS 98.7% | U251 CNS 89.3% | PC-3 prostate 77.1% | SK-MEL-5 melanoma 61.5% | UACC-62 melanoma 57.8% | LOX IMVI melanoma 67.8% | SK-MEL-28 melanoma 108%

Clc1ccc2c(c1)C(Br)c1cc(Cl)cc(Cl)c1-2 (stereo not given)
inactive: HCT-15 colon 78.1% | HT29 colon 111% | SNB-75 CNS 73.5% | SNB-19 CNS 90.9% | U251 CNS 79.5% | PC-3 prostate 82.6% | SK-MEL-5 melanoma 51.2% | UACC-62 melanoma 66.1% | SK-MEL-28 melanoma 112%
active: LOX IMVI melanoma 4.27%

CCOC(=O)CNC(=O)C1(NC(=O)CNC(=O)OCc2ccccc2)CCCC1
inactive: HCT-15 colon 102% | HT29 colon 105% | SNB-75 CNS 83.9% | SNB-19 CNS 102% | U251 CNS 106% | PC-3 prostate 98.7% | SK-MEL-5 melanoma 112% | UACC-62 melanoma 97% | LOX IMVI melanoma 95.4% | SK-MEL-28 melanoma 107%

COc1ccc2c(c1)CC[C@@H]1[C@@H]2CC[C@]2(C)[C@@H](O)C(=O)C[C@@H]12
inactive: HCT-15 colon 114% | HT29 colon 105% | SNB-75 CNS 97.2% | SNB-19 CNS 102% | U251 CNS 102% | PC-3 prostate 95.1% | SK-MEL-5 melanoma 107% | UACC-62 melanoma 94.5% | LOX IMVI melanoma 94% | SK-MEL-28 melanoma 113%

Cc1cc(Br)c(C)cc1Br
inactive: HCT-15 colon 101% | HT29 colon 94.2% | SNB-75 CNS 100% | SNB-19 CNS 108% | U251 CNS 98.9% | PC-3 prostate 95.8% | SK-MEL-5 melanoma 96.9% | UACC-62 melanoma 102% | LOX IMVI melanoma 97.6% | SK-MEL-28 melanoma 103%

COc1cc(C2CC(C3C(=O)N(C)C(=O)N(C)C3=O)=NN2c2cc(Cl)cc(Cl)c2)cc(OC)c1OC (stereo not given)
inactive: HCT-15 colon 98.2% | HT29 colon 91.6% | SNB-75 CNS 100% | SNB-19 CNS 91.7% | U251 CNS 92.5% | PC-3 prostate 74.3% | SK-MEL-5 melanoma 91.3% | UACC-62 melanoma 75.6% | LOX IMVI melanoma 99% | SK-MEL-28 melanoma 101%

NS(=O)(=O)c1ccc(-n2ncc3c(N/N=C/c4ccccc4)ncnc32)cc1
inactive: HCT-15 colon 108% | HT29 colon 81% | SNB-75 CNS 104% | SNB-19 CNS 80.4% | U251 CNS 89.7% | PC-3 prostate 80.6% | SK-MEL-5 melanoma 86.7% | UACC-62 melanoma 96.8% | LOX IMVI melanoma 91.7% | SK-MEL-28 melanoma 95.3%

CC1c2ccccc2-c2ccccc2N1C (stereo not given)
inactive: HCT-15 colon 102% | HT29 colon 102% | SNB-75 CNS 105% | SNB-19 CNS 97.3% | U251 CNS 99.2% | PC-3 prostate 83.9% | SK-MEL-5 melanoma 107% | UACC-62 melanoma 86.6% | LOX IMVI melanoma 94.6% | SK-MEL-28 melanoma 119%

O=C1N=C(N2CCOCC2)S/C1=C\c1cn(-c2ccccc2)nc1-c1ccccc1
active: SNB-75 CNS -30.2%
inactive: HCT-15 colon 89.4% | HT29 colon 80.5% | SNB-19 CNS 72.1% | U251 CNS 66.1% | PC-3 prostate 90.4% | SK-MEL-5 melanoma 66.4% | UACC-62 melanoma 77.8% | LOX IMVI melanoma 76% | SK-MEL-28 melanoma 72%

N#Cc1c(NC(=O)c2ccco2)[n+]([O-])c2cc(Cl)c(Cl)cc2[n+]1[O-]
inactive: HCT-15 colon 111% | HT29 colon 103% | SNB-75 CNS 103% | SNB-19 CNS 111% | U251 CNS 102% | PC-3 prostate 125% | SK-MEL-5 melanoma 94.8% | UACC-62 melanoma 85.2% | LOX IMVI melanoma 90.5% | SK-MEL-28 melanoma 104%
